Sampled rows, rich in hits. Any-hit rate of the full collection: about 8.1%.
ELG1 repair inh – ELG1-dependent DNA repair inhibition; 2.3% of 330,000 active; AID 504467; HEK293T ELG1-luciferase reporter, luminescence, 16 h; DNA damage induced by 5-fluorouridine; Potency, µM (highest dose often 46.1 µM), usual class: inhibitors; note: nearly all actives have a fitted effect of over 55% in size
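In this reporter screen, reduction of luminescence relative to DMSO vehicle indicated activity. Compounds and 5-fluorouridine were added together to 2,000 cells per well, incubated for 16 hr at 37 °C, then developed with ONE-Glo.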
KB-3-1 cytotox – KB-3-1 parental cell cytotoxicity | KB-3-1 viability, CellTiter-Glo ATP luminescence, 72 h | Potency, µM (top dose mostly 46.1 µM), hits mostly cytotoxic | 1.4% of 400,000 active; note: nearly all actives have a fitted effect of over 60% in size
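Parental KB-3-1 viability, qHTS format: 72 h compound exposure, 37 °C; CellTiter-Glo; media-only wells and DMSO plates as controls; concentration-effect fits on corrected data.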
KB-V1 MDR tox – KB-V1 MDR subline cytotoxicity; KB-V1 MDR cells viability, CellTiter-Glo, 72 h; Potency, µM (doses to about 46.1 µM), hits mostly cytotoxic; 3.4% of 400,000 active; note: nearly all actives have a fitted effect of over 60% in size
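KB-V1, DMEM (no phenol red) + 10% FBS; cpd pin-transferred, titration series; 72 h, 37 degrees C; CellTiter-Glo, luminescence. Data normalized, curve-fit.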
MCF10A rereplic – DNA re-replication induction in MCF 10a cells; MCF 10A DNA re-replication, Hoechst nuclear intensity, 48 h; Potency, µM (series often up to 46.1 µM), most hits filed as activators; 2.9% of 350,000 active; AID 624296; note: nearly all actives have a fitted effect of over 50% in size
SW480 rerep – induces DNA re-replication in SW480 colon adenocarcinoma cells; SW480 DNA re-replication, Hoechst DNA content imaging, 48 h; AID 624297; 1.8% of 340,000 active; Potency, µM (titrated, usually from 46.1 µM), most hits filed as activators; note: nearly all actives have a fitted effect of over 55% in size
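Image-based DNA-content assay: after two days of treatment, nuclei were labelled with the DNA dye Hoechst and imaged, and hits were compounds raising the count of nuclei showing high fluorescence intensity.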
Each line names hits and unclear results; the compound was inactive in the other large screens. Calls come from the whole dose curve; as a rule, active = well fitted curve in the direction sought with a large enough effect; inconclusive = small, poorly fitted or top-dose-only effect, or another doubt; inactive = no such curve, though single readings can be large; an effect the other way counts as inactive or inconclusive.

COc1ccccc1NC(=O)c1cn(C)c(=O)c2cc(OC)c(OC)cc12	ELG1 repair inh inconclusive, MCF10A rereplic inconclusive
Cc1ccc(S(=O)(=O)N[C@@H](Cc2ccccc2)C(=O)CCl)cc1	ELG1 repair inh 16µM, KB-3-1 cytotox inconclusive, KB-V1 MDR tox inconclusive, MCF10A rereplic 2.3µM, SW480 rerep inconclusive
COc1ccnc(Oc2ccccc2)c1C(=O)N/C=N/OCc1ccc(F)cc1Cl	ELG1 repair inh 18µM, KB-3-1 cytotox inconclusive, MCF10A rereplic inconclusive
CCN1C(=O)/C(=C2/Sc3ccccc3N2CC)S/C1=N\c1ncn[nH]1	ELG1 repair inh inconclusive, KB-V1 MDR tox 23µM, MCF10A rereplic inconclusive
CC(=O)NS(=O)(=O)c1ccc(NC(=O)c2ccc(S(=O)(=O)N3CCCC3)cc2)cc1	none
Cc1cc2ccccn2c1C(=O)c1ccc([N+](=O)[O-])o1	ELG1 repair inh inconclusive, KB-3-1 cytotox inconclusive, KB-V1 MDR tox inconclusive, MCF10A rereplic inconclusive, SW480 rerep 20.6µM
O=C(Nc1cccc(-c2nc3ccccc3s2)c1)c1cc(-n2cnnc2)ccc1Cl	ELG1 repair inh inconclusive, KB-3-1 cytotox inconclusive, MCF10A rereplic inconclusive, SW480 rerep inconclusive
COC(=O)C1(Cc2ccc3c(c2)CCC3)Cc2ccc3c(c2C1=O)CCC3 (stereo not drawn)	KB-3-1 cytotox 5.8µM, KB-V1 MDR tox 4.6µM, MCF10A rereplic 9.2µM, SW480 rerep inconclusive (no result: ELG1 repair inh)
Nc1c(C=C2C=CC(=O)C=C2)c(=O)nc2snc(SCc3ccccc3)n12	ELG1 repair inh inconclusive, SW480 rerep inconclusive
Cc1cc(-c2ccccc2)nc2c(Br)c(=O)[nH]n12	KB-V1 MDR tox inconclusive
Cc1ccc(C(=O)Nc2ccccc2C(=O)N2CC3(C)CC2CC(C)(C)C3)cc1 (stereo not drawn)	ELG1 repair inh 23µM, KB-V1 MDR tox inconclusive, MCF10A rereplic 26µM, SW480 rerep inconclusive
COc1ccc(Cl)cc1NC(=O)COC(=O)/C=C/c1c(C)nn(C2CCS(=O)(=O)C2)c1Cl (stereo not drawn)	ELG1 repair inh 13µM
CCOC(=O)C1=C(C)NC(=O)NC1c1ccc(OC)c(Cl)c1 (stereo not drawn)	KB-V1 MDR tox 21µM
CC(c1ccccc1)C1C(C#N)=C(N)OC2=C1C(=O)CC(C)(C)C2 (stereo not drawn)	none
CC[N+](C)(C)CC/C=C1/c2ccccc2Sc2ccc(Cl)cc21	none
Cc1cc(C)c(C(=O)Nc2ccc(Br)c(C(F)(F)F)c2)c(C)c1	KB-3-1 cytotox inconclusive, MCF10A rereplic 23.1µM, SW480 rerep inconclusive
COc1ccccc1C(=O)Nc1ccc(Cc2ccncc2)cc1	KB-3-1 cytotox inconclusive, KB-V1 MDR tox 9.2µM
Cc1ccc2oc3c(SCc4nc5ccccc5[nH]4)nc(C)nc3c2c1	none
O=C(CCc1ccc(O)c(O)c1)NNC(=S)Nc1ccc(Br)cc1Cl	none
Cc1ccc(N(C)C(=O)c2sc3nc4n(c(=O)c3c2C)CCCC4)cc1C	none (no result: ELG1 repair inh, MCF10A rereplic, SW480 rerep)
O=C(Nc1nc(-c2ccccc2)cs1)c1ccc(N2CCOCC2)c([N+](=O)[O-])c1	ELG1 repair inh 3.66µM, KB-3-1 cytotox inconclusive, KB-V1 MDR tox 1.84µM, MCF10A rereplic inconclusive
CCCOc1ccccc1C1C(C(=O)OC)=CN(C(C)C)C=C1C(=O)OC	KB-3-1 cytotox inconclusive, MCF10A rereplic inconclusive, SW480 rerep inconclusive
Cc1sc2nc(C3CC3)nc(N3CCN(C(=O)c4ccc(Cl)cc4)CC3)c2c1C	ELG1 repair inh 23µM, KB-3-1 cytotox inconclusive, KB-V1 MDR tox 18µM, MCF10A rereplic inconclusive
COc1ccccc1N(CC(O)COc1c(C)cc(C)cc1C)S(=O)(=O)c1ccccc1 (stereo not drawn)	ELG1 repair inh inconclusive, KB-3-1 cytotox inconclusive, KB-V1 MDR tox 8.2µM, MCF10A rereplic inconclusive, SW480 rerep inconclusive
COc1ccccc1C(=O)Nc1ccccc1C(=O)N1C(C)CCCC1C (stereo not drawn)	KB-V1 MDR tox inconclusive
O=C(c1cccc(F)c1)N1CCN(Cc2ccc3c(c2)OCO3)CC1	none
Cc1cc(Nc2nc3ccccc3nc2Cl)n(-c2ccccc2)n1	KB-3-1 cytotox inconclusive, KB-V1 MDR tox 13µM, MCF10A rereplic 13µM, SW480 rerep inconclusive
Cc1ccc2c3c(cccc13)-c1ccccc1C2=O	ELG1 repair inh inconclusive, KB-V1 MDR tox inconclusive
O=C(Cn1nnc(-c2ccccc2)n1)NC1CCS(=O)(=O)C1 (stereo not drawn)	none
CCCCCSc1nnc(C)c(=O)[nH]1	none
COc1ccc2nc(SCC(=O)Nc3ccccc3C)[nH]c2c1	KB-V1 MDR tox 15µM
Cc1[nH]nc2nc(SCC(=O)NC3CCCCC3)n(-c3ccc(Br)cc3)c(=N)c12	ELG1 repair inh inconclusive, KB-3-1 cytotox inconclusive, MCF10A rereplic 12µM, SW480 rerep inconclusive
O=C(O)COc1ccccc1/C=N/Nc1ccc(S(=O)(=O)N2CCOCC2)cc1[N+](=O)[O-]	none
O=C1C(Nc2cccc(O)c2)=C(N2CCCCC2)C(=O)c2ccccc21	ELG1 repair inh 13µM, KB-3-1 cytotox inconclusive
NNC(=O)c1cncn1-c1ccc(F)cc1	none
O=C(CSc1nc2ccc(Cl)cc2[nH]1)NCCc1ccccc1	KB-V1 MDR tox 16µM, MCF10A rereplic inconclusive
O=C(NC1CCCCCC1)c1cccc(COCC(F)(F)F)c1	ELG1 repair inh inconclusive, KB-V1 MDR tox 23.1µM
CC(C)CC(=O)OC(C)(C)[C@@H]1Cc2c(ccc3ccc(=O)oc23)O1	ELG1 repair inh inconclusive, MCF10A rereplic inconclusive
COc1ccc(-c2nc(N)nc(C)c2-c2ccc(Cl)cc2)c(O)c1	KB-V1 MDR tox inconclusive
O=C(NNc1nc2cc3c(cc2s1)OCO3)c1ccc(F)cc1	ELG1 repair inh inconclusive, KB-V1 MDR tox inconclusive
CC(Oc1ccccc1)C(=O)N1CCN=C1SCc1ccc(F)cc1 (stereo not drawn)	KB-V1 MDR tox inconclusive
COc1ccc2nc(NC(=O)CCn3cccc3)sc2c1	KB-V1 MDR tox 18µM
CCCCN(C(=O)c1ccc(OC)c([N+](=O)[O-])c1)c1c(N)n(CCC)c(=O)[nH]c1=O	MCF10A rereplic inconclusive
CC(C)(C)n1ncc(Oc2ccccc2[N+](=O)[O-])c(Cl)c1=O	KB-V1 MDR tox 18.4µM, SW480 rerep inconclusive
Cc1nc(C(=O)O)nn1-c1cc(Cl)ccc1Cl	KB-V1 MDR tox inconclusive
CCC1=NN2C(=N)/C(=C/c3cc(C)n(Cc4ccccc4)c3C)C(=O)N=C2S1	MCF10A rereplic inconclusive
CCOC(=O)c1c(Nc2cccc(C)c2)nnc(-c2ccccc2)c1-c1ccccc1	KB-3-1 cytotox 16.4µM, KB-V1 MDR tox inconclusive (no result: ELG1 repair inh, MCF10A rereplic, SW480 rerep)
COC(C(=O)C(O)C(C)O)C1Cc2cc3cc(OC4CC(OC5CC(O)C(O)C(C)O5)C(O)C(C)O4)c(C)c(O)c3c(O)c2C(=O)C1OC1CC(OC2CC(OC3CC(O)C(OC)C(C)O3)C(O)C(C)O2)C(O)C(C)O1 (stereo not drawn)	KB-3-1 cytotox 0.18µM (no result: ELG1 repair inh)
Cc1oc2c(cc(NS(=O)(=O)c3ccc(Cl)cc3)c3ccccc32)c1C(=O)O	MCF10A rereplic inconclusive
O=C(Nc1ccc2c(c1)OCO2)c1ccc(Cl)c(S(=O)(=O)N2CCOCC2)c1	none (no result: KB-3-1 cytotox, KB-V1 MDR tox)
CCN(C(=O)CN1CCN(c2ccccc2OC)CC1)c1c(N)n(Cc2ccccc2)c(=O)[nH]c1=O	KB-V1 MDR tox inconclusive

High-throughput results: PubChem BioAssay, National Center for Advancing Translational Sciences (NCATS)
